Assay results published in ChEMBL document CHEMBL3988442, “University of Dundee, Small-Polar-MMV Screening Library” (2021).
For part of these data: Potency and affinity values are given separately.

What was measured:
Design in all cases: scale not given: direction of the effect not stated beside the values
[1] = molecular target: Protein translocase subunit SecA (Escherichia coli (strain K12)) (UniProt P10408); experiment: Assay to Identify E. coli SecA ATPase Inhibitors; format: functional; conditions: 30 µM
[2] = molecular target: T1, Ubiquitin-activating enzyme e1, putative (Leishmania donovani (strain BPK282A1)) (UniProt E9BSI1); experiment: Leishmania donovani Ubiquitin Activating Enzyme (LdE1); format: functional; conditions: 30 µM
T1 sequence (whole entry): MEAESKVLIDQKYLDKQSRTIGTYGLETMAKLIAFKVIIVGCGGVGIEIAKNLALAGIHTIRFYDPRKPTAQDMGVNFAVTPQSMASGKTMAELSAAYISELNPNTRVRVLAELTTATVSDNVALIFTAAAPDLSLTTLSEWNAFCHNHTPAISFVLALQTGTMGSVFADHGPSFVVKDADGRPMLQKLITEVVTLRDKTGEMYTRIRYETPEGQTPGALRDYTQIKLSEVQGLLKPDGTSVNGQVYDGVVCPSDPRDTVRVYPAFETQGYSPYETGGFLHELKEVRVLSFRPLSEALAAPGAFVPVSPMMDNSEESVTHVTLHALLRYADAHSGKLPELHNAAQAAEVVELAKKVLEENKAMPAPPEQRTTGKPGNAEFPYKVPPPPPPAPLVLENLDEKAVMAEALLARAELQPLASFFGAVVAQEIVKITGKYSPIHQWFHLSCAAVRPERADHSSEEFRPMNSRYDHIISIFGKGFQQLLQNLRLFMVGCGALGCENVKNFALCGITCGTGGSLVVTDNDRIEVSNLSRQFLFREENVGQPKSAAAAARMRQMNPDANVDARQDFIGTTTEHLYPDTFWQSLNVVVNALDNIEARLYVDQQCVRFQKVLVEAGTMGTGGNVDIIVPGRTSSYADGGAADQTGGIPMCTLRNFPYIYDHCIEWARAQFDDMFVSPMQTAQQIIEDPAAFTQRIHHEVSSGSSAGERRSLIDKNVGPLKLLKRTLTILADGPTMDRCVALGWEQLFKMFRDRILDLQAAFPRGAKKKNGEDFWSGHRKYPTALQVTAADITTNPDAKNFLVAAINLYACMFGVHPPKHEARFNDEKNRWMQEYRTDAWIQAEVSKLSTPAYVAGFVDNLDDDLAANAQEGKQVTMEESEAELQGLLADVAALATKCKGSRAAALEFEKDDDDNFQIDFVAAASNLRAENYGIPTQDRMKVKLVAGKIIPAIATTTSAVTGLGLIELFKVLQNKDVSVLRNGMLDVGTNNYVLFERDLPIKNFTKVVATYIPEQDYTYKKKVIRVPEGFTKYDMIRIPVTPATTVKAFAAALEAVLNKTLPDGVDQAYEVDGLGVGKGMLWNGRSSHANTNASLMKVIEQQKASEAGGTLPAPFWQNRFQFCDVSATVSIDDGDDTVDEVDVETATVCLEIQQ

[3] = molecular target: AMP-activated protein kinase, AMPK (Homo sapiens) (UniProt P54646+O43741+P54619+Q9UGJ0+Q9Y478+Q13131+Q9UGI9); experiment: AMP-dependent Kinase enzyme assay. An in vitro enzyme assay that detects ADP turnover that is directly proportional to AMPK activity. This uses naive AMPK that is activated during the assay with MK-8722; format: functional; conditions: 30 µM
[4] = molecular target: Sialic acid-binding Ig-like lectin 9 (Homo sapiens) (UniProt Q9Y336); experiment: Hs-Siglec9 ALPHAscreen SOP 20170721; conditions: 10 µM
Trypanosoma cruzi = experiment: Trypanosoma cruzi phosphomannomutase and mannose-1-phosphate guanylyltransferase assay; format: functional; conditions: 10 µM
[5] = molecular target: T2, Arginase-2, mitochondrial (Homo sapiens) (UniProt P78540); experiment: in vitro enzyme assay to detect the production of urea directly proportional to the activity of Arginase II; format: functional; conditions: 33.3 µM; note: in the data most compounds retested in dose-response had high values
T2 sequence (whole entry): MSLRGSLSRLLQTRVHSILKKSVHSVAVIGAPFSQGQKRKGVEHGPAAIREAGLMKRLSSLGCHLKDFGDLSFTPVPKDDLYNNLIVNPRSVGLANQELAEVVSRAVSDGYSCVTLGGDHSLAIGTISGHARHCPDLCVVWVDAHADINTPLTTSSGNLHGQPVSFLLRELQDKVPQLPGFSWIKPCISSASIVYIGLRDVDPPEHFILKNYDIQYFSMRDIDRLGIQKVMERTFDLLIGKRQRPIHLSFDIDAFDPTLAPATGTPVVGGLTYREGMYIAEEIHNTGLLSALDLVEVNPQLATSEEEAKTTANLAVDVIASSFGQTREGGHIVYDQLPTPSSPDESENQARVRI

[6] = molecular target: T3, Proteasome subunit beta (Trypanosoma cruzi) (UniProt O96673); experiment: Trypanosoma cruzi proteasome chymotrypsin-like activity (TcProtChymo) assay.; note: in the data most compounds retested in dose-response had high values; format: functional; conditions: 9.37 µM
T3 sequence (whole entry): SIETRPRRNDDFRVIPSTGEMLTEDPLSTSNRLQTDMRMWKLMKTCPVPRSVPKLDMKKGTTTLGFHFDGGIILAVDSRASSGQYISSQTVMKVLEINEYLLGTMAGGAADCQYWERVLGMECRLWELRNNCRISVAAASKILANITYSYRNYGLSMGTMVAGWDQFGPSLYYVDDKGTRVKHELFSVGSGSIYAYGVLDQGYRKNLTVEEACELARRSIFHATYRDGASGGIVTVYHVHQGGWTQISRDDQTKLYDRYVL

Homo sapiens = organism: Homo sapiens; experiment: To identify inhibition of the IFN signalling (Jak-Stat) pathway via expression of an eGFP reporter gene under the control of an IFN-stimulated response element (ISRE) containing MxA promoter.; format: functional; conditions: 30 µM
[7] = molecular target: T4, Tyrosyl-tRNA synthetase, putative (Trypanosoma cruzi (strain CL Brener)) (UniProt Q4DSP6); experiment: Trypanosoma cruzi tyrosyl tRNA synthetase (TcYRS) _High Tyrosine SOP; format: functional; conditions: 30 µM; note: in the data most compounds retested in dose-response had high values
T4 sequence (whole entry): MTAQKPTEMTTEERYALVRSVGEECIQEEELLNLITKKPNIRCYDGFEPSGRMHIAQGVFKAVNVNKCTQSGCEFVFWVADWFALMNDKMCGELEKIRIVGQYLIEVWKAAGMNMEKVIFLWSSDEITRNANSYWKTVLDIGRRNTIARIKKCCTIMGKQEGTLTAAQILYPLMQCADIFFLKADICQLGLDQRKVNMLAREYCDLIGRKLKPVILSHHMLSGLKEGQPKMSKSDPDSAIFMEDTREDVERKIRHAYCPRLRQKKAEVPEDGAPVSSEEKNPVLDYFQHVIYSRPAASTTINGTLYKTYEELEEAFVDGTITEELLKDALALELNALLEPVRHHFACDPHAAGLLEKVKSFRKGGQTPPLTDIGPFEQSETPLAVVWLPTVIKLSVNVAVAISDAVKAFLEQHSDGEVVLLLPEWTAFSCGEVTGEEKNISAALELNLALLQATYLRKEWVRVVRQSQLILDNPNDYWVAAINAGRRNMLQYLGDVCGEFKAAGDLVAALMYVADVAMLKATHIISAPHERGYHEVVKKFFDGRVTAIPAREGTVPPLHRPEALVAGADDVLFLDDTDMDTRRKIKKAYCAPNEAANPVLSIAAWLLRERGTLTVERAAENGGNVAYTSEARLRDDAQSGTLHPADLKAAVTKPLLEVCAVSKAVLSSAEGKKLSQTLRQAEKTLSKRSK

[8] = molecular target: T4, Tyrosyl-tRNA synthetase, putative (Trypanosoma cruzi (strain CL Brener)); experiment: Trypanosoma cruzi tyrosyl tRNA synthetase (TcYRS) SOP; format: functional; conditions: 30 µM
[9] = molecular target: Chromo domain-containing protein 1 (Saccharomyces cerevisiae (strain ATCC 204508 / S288c) (Baker's yeast)) (UniProt P32657); experiment: ScCHD-1 Enzyme Inhibition Assay; format: functional; conditions: 30 µM; note: in the data most compounds retested in dose-response had high values
Sequence of Chromo domain-containing protein 1 (Saccharomyces cerevisiae (strain ATCC 204508 / S288c) (Baker's yeast)) (P32657 whole entry, the tested form may be a part): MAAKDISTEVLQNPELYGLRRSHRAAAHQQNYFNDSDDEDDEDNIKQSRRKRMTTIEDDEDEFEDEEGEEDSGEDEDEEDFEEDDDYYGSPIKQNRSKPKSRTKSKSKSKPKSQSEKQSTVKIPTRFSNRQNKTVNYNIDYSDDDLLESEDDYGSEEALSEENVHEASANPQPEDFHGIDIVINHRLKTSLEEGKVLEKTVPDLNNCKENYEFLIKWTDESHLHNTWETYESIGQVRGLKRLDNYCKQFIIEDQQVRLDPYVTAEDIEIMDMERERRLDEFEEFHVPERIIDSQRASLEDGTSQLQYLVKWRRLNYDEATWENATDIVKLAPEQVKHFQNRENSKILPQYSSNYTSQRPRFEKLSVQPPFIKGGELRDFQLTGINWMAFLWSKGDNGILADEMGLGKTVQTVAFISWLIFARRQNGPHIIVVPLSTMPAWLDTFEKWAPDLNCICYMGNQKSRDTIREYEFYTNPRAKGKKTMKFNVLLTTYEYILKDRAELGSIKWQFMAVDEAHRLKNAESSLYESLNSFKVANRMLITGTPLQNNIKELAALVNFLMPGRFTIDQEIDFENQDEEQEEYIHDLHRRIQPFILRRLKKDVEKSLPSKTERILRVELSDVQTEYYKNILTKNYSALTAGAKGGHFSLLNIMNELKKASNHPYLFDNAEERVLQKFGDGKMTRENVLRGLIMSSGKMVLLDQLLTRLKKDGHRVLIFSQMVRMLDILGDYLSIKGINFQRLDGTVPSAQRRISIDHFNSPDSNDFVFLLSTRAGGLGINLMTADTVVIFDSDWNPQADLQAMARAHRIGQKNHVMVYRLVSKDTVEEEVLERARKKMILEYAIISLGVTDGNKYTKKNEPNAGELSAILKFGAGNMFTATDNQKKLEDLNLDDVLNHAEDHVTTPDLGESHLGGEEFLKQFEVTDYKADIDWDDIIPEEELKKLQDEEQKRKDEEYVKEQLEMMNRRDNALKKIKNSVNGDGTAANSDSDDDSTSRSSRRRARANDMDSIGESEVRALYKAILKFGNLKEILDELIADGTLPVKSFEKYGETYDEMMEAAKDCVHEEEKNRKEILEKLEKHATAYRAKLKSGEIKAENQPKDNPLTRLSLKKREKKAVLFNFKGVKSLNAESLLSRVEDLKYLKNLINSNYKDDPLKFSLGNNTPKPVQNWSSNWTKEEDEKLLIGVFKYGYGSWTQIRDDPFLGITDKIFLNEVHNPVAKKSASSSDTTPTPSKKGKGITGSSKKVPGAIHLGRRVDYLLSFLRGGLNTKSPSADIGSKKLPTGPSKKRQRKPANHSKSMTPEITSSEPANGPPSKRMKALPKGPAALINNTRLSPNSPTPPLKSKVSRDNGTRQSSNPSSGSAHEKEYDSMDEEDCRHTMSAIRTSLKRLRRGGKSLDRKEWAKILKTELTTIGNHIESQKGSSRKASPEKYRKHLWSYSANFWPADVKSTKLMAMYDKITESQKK

Sequence of Protein translocase subunit SecA (Escherichia coli (strain K12)) (P10408 whole entry): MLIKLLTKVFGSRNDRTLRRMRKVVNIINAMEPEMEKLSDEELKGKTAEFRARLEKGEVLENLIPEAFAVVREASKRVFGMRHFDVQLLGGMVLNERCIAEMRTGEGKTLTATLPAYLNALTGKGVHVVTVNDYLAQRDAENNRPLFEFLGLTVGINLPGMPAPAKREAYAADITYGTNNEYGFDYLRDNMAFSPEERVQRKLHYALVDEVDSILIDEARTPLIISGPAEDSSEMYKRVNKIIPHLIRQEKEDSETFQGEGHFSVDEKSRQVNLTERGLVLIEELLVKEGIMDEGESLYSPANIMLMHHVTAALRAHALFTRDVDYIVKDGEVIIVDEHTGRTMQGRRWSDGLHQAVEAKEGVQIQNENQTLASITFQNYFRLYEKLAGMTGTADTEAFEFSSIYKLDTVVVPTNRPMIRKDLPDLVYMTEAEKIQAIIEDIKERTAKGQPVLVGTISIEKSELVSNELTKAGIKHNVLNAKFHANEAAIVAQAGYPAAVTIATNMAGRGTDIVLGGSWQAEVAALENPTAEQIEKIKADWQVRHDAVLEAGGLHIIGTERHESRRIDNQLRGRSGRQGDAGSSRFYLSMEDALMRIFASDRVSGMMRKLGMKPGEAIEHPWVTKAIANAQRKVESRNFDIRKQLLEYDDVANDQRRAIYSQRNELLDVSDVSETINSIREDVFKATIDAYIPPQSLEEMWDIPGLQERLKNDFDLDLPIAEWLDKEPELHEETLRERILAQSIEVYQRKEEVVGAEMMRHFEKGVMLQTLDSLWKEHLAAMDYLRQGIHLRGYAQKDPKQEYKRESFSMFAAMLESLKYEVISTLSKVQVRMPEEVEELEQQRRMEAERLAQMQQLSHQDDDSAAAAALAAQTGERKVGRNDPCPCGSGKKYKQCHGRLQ
Sequence of Sialic acid-binding Ig-like lectin 9 (Homo sapiens) (Q9Y336 whole entry): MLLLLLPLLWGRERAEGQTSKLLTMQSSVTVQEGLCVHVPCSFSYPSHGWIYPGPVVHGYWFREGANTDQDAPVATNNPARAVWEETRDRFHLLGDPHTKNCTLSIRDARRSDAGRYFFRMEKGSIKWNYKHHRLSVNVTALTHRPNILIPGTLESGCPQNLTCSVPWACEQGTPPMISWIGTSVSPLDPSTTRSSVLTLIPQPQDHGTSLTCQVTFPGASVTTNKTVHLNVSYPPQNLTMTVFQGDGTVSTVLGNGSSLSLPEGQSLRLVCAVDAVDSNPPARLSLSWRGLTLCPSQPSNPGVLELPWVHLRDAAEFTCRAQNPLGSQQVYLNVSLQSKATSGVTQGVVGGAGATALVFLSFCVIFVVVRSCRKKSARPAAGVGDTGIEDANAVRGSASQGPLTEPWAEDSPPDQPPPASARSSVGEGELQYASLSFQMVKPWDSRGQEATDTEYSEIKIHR

## Cc1nccc(C2CN(Cc3cc[nH]n3)CCO2)n1 (stereo not drawn)
[1]
  Percent Effect: -1.51%
[2]
  Percent Effect: 1.35%
[3]
  Percent Effect: 9.42%
[4]
  Percent Effect: 3.04%
Trypanosoma cruzi
  Percent Effect: -1.98%
[5]
  Percent Effect: -1.16%
[6]
  Percent Effect: 4.84%
Homo sapiens
  Percent Effect: -10.9%
[7]
  Percent Effect: 0%
[8]
  Percent Effect: 3.9%
[9]
  Percent Effect: -12.4%

## Cc1cc(C)n(C2CN(CC(=O)N3CCOCC3)C2)n1
[1]
  Percent Effect: -2.95%
[2]
  Percent Effect: 1.27%
[3]
  Percent Effect: 6.75%
[4]
  Percent Effect: 3.92%
Trypanosoma cruzi
  Percent Effect: 0.103%
[5]
  Percent Effect: 3.66%
[6]
  Percent Effect: 11.2%
Homo sapiens
  Percent Effect: -2%
[7]
  Percent Effect: 10.4%
[8]
  Percent Effect: 7.59%
[9]
  Percent Effect: 0.125%

## CN(Cc1ccccc1F)C(=O)CS(=O)(=O)Cc1ccc(Cl)c(Cl)c1
[1]
  Percent Effect: 0.269%
[2]
  Percent Effect: 10.4%
[3]
  Percent Effect: 6.8%
[4]
  Percent Effect: 0.809%
Trypanosoma cruzi
  Percent Effect: 2.06%
[5]
  Percent Effect: -8.21%
[6]
  Percent Effect: 4.29%
Homo sapiens
  Percent Effect: 9.03%
[7]
  Percent Effect: -6.67%
[8]
  Percent Effect: -296%
[9]
  Percent Effect: -20.3%
